# Measurements taken from PubChem BioAssay AID504840 (Johns Hopkins Ion Channel Center, 2011).
# The campaign covered roughly 1,500 compounds. About 890 (59%) were called active.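 Rule for the calls: active = inhibition of the choline-evoked signal at any tested dose together with a fitted dose-response curve; inactive = no inhibition at any dose or no curve.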 So high a share suggests a set chosen from earlier hits. The list is a sample of the results. Measured potencies and affinities stand elsewhere.
# Biological target: High affinity choline transporter 1 (Homo sapiens) (UniProt Q9GZV3)
# Sequence (Q9GZV3 whole entry, looked up): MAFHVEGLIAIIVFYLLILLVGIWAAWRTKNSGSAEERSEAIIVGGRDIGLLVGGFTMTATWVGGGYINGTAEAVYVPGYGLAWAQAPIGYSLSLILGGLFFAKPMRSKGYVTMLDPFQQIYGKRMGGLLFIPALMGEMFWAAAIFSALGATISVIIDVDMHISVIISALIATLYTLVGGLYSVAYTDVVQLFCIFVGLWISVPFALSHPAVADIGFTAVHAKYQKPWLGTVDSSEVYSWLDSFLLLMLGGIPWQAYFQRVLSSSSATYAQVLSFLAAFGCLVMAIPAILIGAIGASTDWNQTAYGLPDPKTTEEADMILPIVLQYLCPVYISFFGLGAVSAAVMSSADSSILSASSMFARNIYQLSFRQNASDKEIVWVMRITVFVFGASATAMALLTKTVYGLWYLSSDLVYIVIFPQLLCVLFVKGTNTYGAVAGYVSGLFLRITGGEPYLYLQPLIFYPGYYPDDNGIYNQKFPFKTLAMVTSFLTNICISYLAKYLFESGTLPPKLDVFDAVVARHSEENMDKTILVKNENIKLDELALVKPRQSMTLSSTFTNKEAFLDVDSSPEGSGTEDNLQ
# Experiment: CHT inhibitors, dose response, cell-based, 5-point CRC, membrane potential dye (AID 504840);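 note: 0% = buffer-only response and 100% = EC90 choline response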
# Conditions: HEK293-CHT, choline-induced depolarization, CHT with LV-to-AA double alanine mutation; series mostly up to 37 µM; inhibition: at the top concentration
row,SMILES,inhibition
1,O=C(CC(c1ccccc1)c1ccccc1)Nc1ccncc1,40.4% (inactive)
2,O=C(O)CC(NC(=O)c1sc2ccccc2c1Cl)c1ccc(OC2CCCC2)cc1 (stereo unspecified),75% (inactive)
3,CC(O)c1cccc(NC(=O)CC(c2ccccc2)c2ccccc2)c1 (stereo unspecified),44.2% (inactive)
4,O=C(O)c1ccc2c(c1)N(Cc1ccc(F)cc1)C(=O)c1ccccc1S2,0.404% (inactive)
5,CC1CCCN(CCCNC(=O)c2ccc3c(c2)N(Cc2ccccc2F)C(=O)c2ccccc2S3(=O)=O)C1 (stereo unspecified),65.3% (inactive)
6,Cc1ccc(C(=O)N/C(=C\C=C\c2ccccc2)C(=O)NCc2ccco2)cc1,46.1% (inactive)
7,CC(C)c1ccc(C(C)NC(=O)C2CCCC2)cc1 (stereo unspecified),43.4% (inactive)
8,COc1ccccc1C(=O)NC(=S)NNC(=O)c1sc2ccccc2c1Cl,42.9% (inactive)
9,O=C(NNC(=S)NC(=O)c1sc2ccccc2c1Cl)c1ccc(Cl)cc1,41.7% (inactive)
10,Cc1onc(-c2ccccc2)c1C(=O)NNC(=S)NC(=O)c1ccc(Br)cc1,35.1% (inactive)
11,CCCOc1ccc(C(=O)NC(=S)NNC(=O)c2c(-c3ccccc3)noc2C)cc1,16.7% (inactive)
12,CCn1c(=O)n(CC)c2cc(S(=O)(=O)N3CCc4ccccc43)ccc21,57.9% (inactive)
13,O=C(NNS(=O)(=O)c1ccccc1[N+](=O)[O-])c1cc2ccccc2cc1O,30.1% (inactive)
14,C=CCN(CC=C)S(=O)(=O)c1ccc2nc(NC(=O)C3CCCO3)sc2c1 (stereo unspecified),39.1% (inactive)
15,CCOC(=O)c1sc(NC(=O)CSc2nc3c(c(=O)n2-c2ccc(C)cc2)SCC3)c(C(=O)OCC)c1C,-2.16% (inactive)
16,CC(OC(=O)CCN1C(=O)c2cccc([N+](=O)[O-])c2C1=O)C(=O)Nc1cc(Cl)cc(Cl)c1 (stereo unspecified),32.8% (inactive)
17,CCc1c(C2(O)CCCCC2)[nH]c2cc(C(F)(F)F)ccc12,20.7% (inactive)
18,Cc1cc(NS(=O)(=O)c2ccc(NC(=O)/C=C/c3c(F)cccc3Cl)cc2)nc(C)n1,60.7% (inactive)
19,Cc1cc(C)cc(NC(=O)c2ccc(N3C(=O)C4CCCCC4C3=O)cc2)c1 (stereo unspecified),13.7% (inactive)
20,Cc1ccc(NC(=O)c2ccc(Cn3cc([N+](=O)[O-])cn3)cc2)c(C)c1,49.9% (inactive)
21,CN(Cc1ccccc1)CC(O)COc1ccc(CNCc2cc3ccccc3s2)cc1 (stereo unspecified),46.2% (inactive)
22,O=C(O)CC(Cc1ccc(Cl)cc1)C(=O)Nc1cc(Cl)ccc1Cl (stereo unspecified),38.6% (inactive)

row,SMILES,inhibition
1,Cc1cc(NCCCn2ccnc2)n2ncc(-c3ccc(Cl)cc3)c2n1,38.5% (inactive)
2,CCOC(=O)C1(CCOC)CCN(Cc2ccc(C(=O)OC)cc2)CC1,-0.386% (inactive)
3,Cc1ccc(C(=O)NCC(=O)N2CCC(Cc3ccccc3)CC2)cc1,54.4% (inactive)
4,C=CCNC(=O)c1ccc(C2SCC(=O)N2Cc2ccccc2)cc1 (stereo unspecified),20.7% (inactive)
5,CC(C)CNS(=O)(=O)c1ccc(CCC(=O)N2CCN(Cc3ccc4c(c3)OCO4)CC2)cc1,46.5% (inactive)
6,COc1ccc2c(c1)-c1c(ssc1=S)C(C)(C)N2,39.6% (inactive)
7,CC(C)OC(=O)CN1CCN(S(=O)(=O)c2cc(Cl)ccc2Cl)CC1,39% (inactive)
8,CC(=O)c1ccc(S(=O)(=O)N(C)C(C)CCc2ccco2)cc1 (stereo unspecified),28.6% (inactive)
9,Cc1ccc(C(C)NC(=S)NCc2ccc(F)cc2)cc1C (stereo unspecified),40.9% (inactive)
10,COc1cccc(NC(=S)N(Cc2ccc(C(=O)O)cc2)Cc2ccc(OC)c(OC)c2)c1,48.2% (inactive)
11,CCN(CC)CCCN(C(=O)c1ccco1)c1nc(-c2ccc(Cl)cc2)cs1,42.7% (inactive)
12,CCCCNC(=O)c1onc(CSc2ccc(C(C)C)cc2)c1C(=O)O,17.3% (inactive)
13,O=C1c2ccccc2-c2cccnc21,60.6% (inactive)
14,O=[N+]([O-])c1ccc(Nc2ccccc2O)c2nonc12,42.7% (inactive)
15,CCc1ccc(N/C(=N/c2nc(C)cc(C)n2)NC(C)=O)cc1,16.7% (inactive)
16,Cc1ccc2nc(Nc3ccccc3)cc(C)c2c1,64.7% (inactive)
17,CCSc1nnc2n1C(C)(C)Cc1ccccc1-2,23% (inactive)
18,CCOc1ccc(OCc2ccc(C(=O)N3CCCC3)o2)cc1,50.7% (inactive)
19,COc1ccc(C2CC(c3ccc(Br)cc3)=NN2C(=O)CN2CCCC2)cc1 (stereo unspecified),51% (inactive)
20,COc1ccc(C2SCC(=O)N2CCc2ccc(OC)c(OC)c2)cc1 (stereo unspecified),24% (inactive)
21,CC(=O)N1c2ccc(S(=O)(=O)NCc3ccccc3Cl)cc2CC1C (stereo unspecified),33% (inactive)
22,CCOC(=O)N1CCN(C(=O)c2ccc3nc(N4CCC(C)CC4)sc3c2)CC1,40.3% (inactive)

row,SMILES,inhibition
1,CCCc1nc2oc(C(=O)OCC)c(N)c2c2c1COC(C)(C)C2,54.8% (inactive)
2,CCOC(=O)c1oc2nc(C(C)C)c3c(c2c1N)CCC3,56.5% (inactive)
3,OCCn1nc(-c2ccccc2)cc1-c1ccccc1,17.9% (inactive)
4,Cc1ccc(CNc2ncc(-c3ccccc3)n2C)o1,75.2% (inactive)
5,Cn1c(SCC(=O)N2CCN(c3ccccc3)CC2)nnc1-c1ccccc1,27.7% (inactive)
6,CS(=O)(=O)Nc1ccccc1C(=O)NCCSc1ccccc1,18.1% (inactive)
7,COc1ccc(NC(=O)N2CCC(n3cnc4ccccc43)CC2)cc1,50.6% (inactive)
8,COc1ccc(C(=O)C2CCCN(C(=O)C3=CCCC3)C2)c(C)c1 (stereo unspecified),23.5% (inactive)
9,COc1ccc(C(=O)C2CCCN(C(=O)c3noc4c3CCCC4)C2)cc1F (stereo unspecified),63.6% (inactive)
10,CCC1CCCCN1CCCNC(=O)c1ccc2c(c1)c(C)c(C)n2C (stereo unspecified),54.9% (inactive)
11,CCN(CC)C(=O)c1ccc(COc2ccccc2Br)o1,65.5% (inactive)
12,O=C(Nc1cccnc1)c1ccc(COc2ccccc2Cl)o1,33.4% (inactive)
13,Cc1ccc(S(=O)(=O)CC(O)COc2ccc(F)cc2Cl)cc1 (stereo unspecified),22.4% (inactive)
14,Cc1ccc(S(=O)(=O)NC(=O)COc2cc(C)ccc2C(C)C)cc1,52.6% (inactive)
15,CCN(CC)S(=O)(=O)c1ccc(OC)c(NC(=S)Nc2ccc(C)c(C)c2)c1,55.9% (inactive)
16,Cc1ccc(S(=O)(=O)N2CCC(=O)N(CCOCc3ccc(F)cc3)CC2)cc1,43.1% (inactive)
17,Cc1ccc(-c2nnc(N3CCCCC3)c3ccccc23)cc1S(=O)(=O)N1CCN(C)CC1,63.7% (inactive)
18,Cc1ccc(C)c(S(=O)(=O)C(C#N)c2nc3ccccc3nc2N2CC(C)OC(C)C2)c1 (stereo unspecified),27.3% (inactive)
19,COc1cc(OC)cc(C(=O)NC(=S)NNC(=O)[C@H]2C[C@@H]2c2ccccc2)c1,40.3% (inactive)
20,CS(=O)(=O)c1ncc(Cl)c(C(=O)Nc2ccc(N3CCOCC3)cc2)n1,47.9% (inactive)
21,CS(=O)(=O)c1ncc(Cl)c(C(=O)Nc2ccc(OC(F)F)cc2)n1,58.6% (inactive)
22,Cc1nn(CC2CC2)c(=O)n1-c1ccc(Oc2ccccc2)cc1,38.3% (inactive)

row,SMILES,inhibition
1,N#Cc1c(Cl)cccc1N1CCCC1,31.6% (inactive)
2,C[C@@H](NCCc1ccc(O)cc1)[C@@H](O)c1ccc(O)cc1,45.4% (inactive)
3,CC(C)NCC(O)c1ccc(O)c(O)c1 (stereo unspecified),69.8% (inactive)
4,CCc1ccccc1NC(=O)C1CC(c2ccc(OC)cc2)=NO1 (stereo unspecified),74.4% (inactive)
5,N#CCCn1cc(/C=C2\NC(=S)N(c3ccccc3)C2=O)c(-c2ccc(F)cc2)n1,57.6% (inactive)
6,Cc1ccc(C(=O)N/C(=C\c2cccs2)c2nc3ccccc3[nH]2)cc1,11.9% (inactive)
7,CSc1ccc(C(=O)C2CCCN(C(=O)c3ccsc3)C2)cc1 (stereo unspecified),56.5% (inactive)
8,COc1ccc(C(=O)N2CCCC(O)C2)cc1OC1CCN(C(C)C)CC1 (stereo unspecified),62.6% (inactive)
9,CC(C)(C)CC(=O)NCCc1csc(-c2ccccc2)n1,41.1% (inactive)
10,N#C/C(=N\Nc1cccc(C(F)(F)F)c1)C(=O)c1ccsc1,41.5% (inactive)
11,CC[N+]1(CC)CC2=Cc3c(ccc4ccccc34)C(C)C2C1 (stereo unspecified),52.3% (inactive)
12,CC(=O)N(C)c1ccc(NC(=O)C(Sc2ccccc2)c2ccccc2)cc1 (stereo unspecified),37% (inactive)
13,CC(C)(C)C(=O)/C(C#N)=C/c1ccc(O)cc1,26.3% (inactive)
14,Cc1ccc(S(=O)(=O)Oc2ccccc2/C=C2\SC(=O)NC2=O)cc1,32.3% (inactive)
15,Cc1ccc(S(=O)(=O)Oc2cccc(/C=N/n3cnnc3)c2)cc1,25.6% (inactive)
16,Cc1ccc(S(=O)(=O)Oc2ccccc2/C=C2/SC(=O)NC2=O)cc1,45% (inactive)
17,CS(=O)(=O)C1=NN2C(=N)/C(=C\c3ccc(OC(=O)c4ccco4)cc3)C(=O)N=C2S1,59.2% (inactive)
18,CCCC1=NN2C(=N)/C(=C\c3ccc(SCc4ccco4)o3)C(=O)N=C2S1,51% (inactive)
19,CC(C)CS(=O)(=O)C1=NSC2=NC(=O)/C(=C\c3ccc(OC(=O)c4ccco4)cc3)C(=N)N21,46% (inactive)
20,CCOc1ccc(Br)cc1S(=O)(=O)N1CCCC1,36.7% (inactive)
21,Cc1ccccc1NC(=O)c1ccc(C)c(S(=O)(=O)N2CCN(C)CC2)c1,60.5% (inactive)
22,COc1ccc(/C=C/C(=O)NC2CCCCCCC2)cc1S(=O)(=O)N1CCOCC1,59% (inactive)

row,SMILES,inhibition
1,Oc1ccc(/C=N/n2c(-c3ccccc3)n[nH]c2=S)cc1Br,8.27% (inactive)
2,CN(c1ccc(O)cc1)c1nc(-c2cccs2)cs1,23.4% (inactive)
3,COc1ccc(C(=O)NCc2ccon2)cc1OC1CCN(C(C)C)CC1,57.9% (inactive)
4,COc1cc(CNCCc2ccccc2)cc(Br)c1OCC(=O)Nc1ccccc1C,37.7% (inactive)
5,Cn1c(SCc2nc3ccccc3s2)nnc1-c1cccs1,18.9% (inactive)
6,CC(=O)Nc1ccc(S(=O)(=O)Nc2nc3ccccc3nc2Nc2ccc(N)cc2)cc1,27.9% (inactive)
7,COc1ccc(-c2nnc(CSc3nc4ccccc4c(=O)n3CC3CCCO3)o2)cc1OC (stereo unspecified),57.4% (inactive)
8,CC(C)(C)NS(=O)(=O)c1ccc(N2C(=O)c3ccccc3C2=O)cc1,29.7% (inactive)
9,Cc1noc(C)c1C(=O)Nc1sc(C)c(-c2ccccc2)c1C#N,36.6% (inactive)
10,O=C(OCc1nc2ccsc2c(=O)[nH]1)c1cc(Br)c(Br)s1,33.4% (inactive)
11,O=c1c(-c2ccccc2)c[nH]n1-c1cccc([N+](=O)[O-])c1,51.3% (inactive)
12,Cc1[nH]n(-c2ccccc2)c(=O)c1C(c1cccc([N+](=O)[O-])c1O)c1c(C)[nH]n(-c2ccccc2)c1=O,62.9% (inactive)
13,O=C(C1CCN(S(=O)(=O)c2ccc(Br)s2)CC1)N1CCN(c2ccccc2)CC1,7.31% (inactive)
14,Cc1cccnc1NC(=O)c1cccc(S(=O)(=O)N2CCN(c3ccc(F)cc3)CC2)c1,28.9% (inactive)
15,COc1cc(-c2nnc(SC/C=C/c3ccccc3)n2N)cc(OC)c1OC,32.7% (inactive)
16,CCOC(=O)c1sc(=S)n(CC)c1NC(=O)C1CC1,23.2% (inactive)
17,O=c1cc(CNc2ccc(Br)cc2)nc2sccn12,33.4% (inactive)
18,CCCN1Cc2cccc(C(=O)NCc3ccccc3OC)c2C1=O,30.2% (inactive)
